Assay outcomes from PubChem BioAssay.
Shiga toxin inh – A qHTS for Small Molecule Inhibitors of Shiga Toxin. AID 2315, 2010. Vero cells, Shiga toxin protein synthesis inhibition reporter. inhibition, % at 38.7 µM. actives 9.2% (n = 290,000); in the data active = inhibition mostly above about 28%, no sharp cut-off; inactive = mostly below about 43%; note: 0% is about no effect
CHX counter – Cycloheximide Counterscreen for Small Molecule Inhibitors of Shiga Toxin. actives 12% (n = 300,000). max response, %. cell reporter, cycloheximide protein synthesis inhibition counterscreen; in the data active = max response mostly above about 13%, no sharp cut-off; inactive = mostly below about 14%; note: read at 38.3 µM for the half of the compounds with a filed dose; 0% is about no effect
Pf growth 96h – Primary qHTS for delayed death inhibitors of the malarial parasite plastid, 96 hour incubation; P. falciparum luciferase reporter growth, 96 h; Potency, µM (highest dose often 28.7 µM), without a hit: at the top dose activity change, negative = inhibition, usual class: inhibitors; actives 6.9% (n = 320,000); note: potency is the fitted concentration of half-maximal effect; % is set by controls: 0 for no effect and ±100 for the full control effect
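Cell-based qHTS: luciferase-tagged P. falciparum in erythrocytes (2% hematocrit, 0.05% parasitemia final) incubated with compounds for 96 hours, 37 C, 5% CO2; luciferase detection reagent then added and luminescence measured.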
Pf growth 48h – Primary qHTS for delayed death inhibitors of the malarial parasite plastid, 48 hour incubation; P. falciparum luciferase growth in erythrocytes, 48 h; Potency, µM (series often up to 28.7 µM), without a hit: at the highest dose activity change, negative = inhibition, usual class: inhibitors; actives 5.9% (n = 310,000); note: potency is the fitted concentration of half-maximal effect; % is set by controls: 0 for no effect and ±100 for the full control effect
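Cell-based growth assay: transgenic P. falciparum expressing firefly luciferase, cultured in red cells within RPMI 1640 containing 0.5% w/v Albumax, 24 mM bicarbonate and gentamycin. A drop in luciferase activity indicates inhibition.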
HCMV inh – qHTS Assay for inhibitors of the human cytomegalovirus (HCMV) | activity change, negative = inhibition, % at 57.5 µM | actives 4.5% (n = 410,000) | HFF cells, HCMV-luciferase reporter, 72 h; hits give low values; in the data active = activity change below about -60%; inconclusive = no clear call, values can overlap the other calls; inactive = above about -39%; note: % is set by controls: 0 for no effect and ±100 for the full control effect
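Steps: HFFs plated, 16 h 37C; compounds added; HCMV-luciferase added to MOI 1 PFU/cell; 72 h 37C; OneGlo reagent, 5 min room temperature; luminescence read, normalized to controls.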
HCV inh – qHTS Assay for Inhibitors of Hepatitis C Virus (HCV) | Huh7.5.1 HCVcc-Cre infection, luciferase reporter, 44 h | Potency, µM (series often up to 41.8 µM), for inactives: at the highest dose activity change, negative = inhibition, most hits filed as inhibitors | AID 651820, 2012 | actives 3.4% (n = 340,000); note: potency is the fitted concentration of half-maximal effect; % is set by controls: 0 for no effect and ±100 for the full control effect
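Compounds are dispensed onto cells plated 4 h earlier at 1,000 per well, with HCVcc-Cre virus (about 0.5 moi) added next. Following 44 h of culture, luminescent signal is measured for 15 sec after 15 min with substrate at room temperature.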
Starred values were filed as active, the others as inactive; i = inactive; ? = inconclusive; . = not tested or not shown; + = active, no number; [ ] = another dose, or the depositor's remark. Shown are actives, neighbours in structure and some others; about 21% of the full set was active somewhere. Unless noted, calls come from the whole dose curve; as a rule, active = well fitted inhibition curve with a large enough effect; inconclusive = small, poorly fitted or top-dose-only effect, or another doubt; inactive = no such curve, though single readings can be large or run the other way.

SMILES | Shiga toxin inh | CHX counter | Pf growth 96h | Pf growth 48h | HCMV inh | HCV inh
CC1CCCc2sc3ncn(N)c(=N)c3c21 (centres undefined) | -16 | -2 | -28% | 8% | -63* | ?
COc1ccc(S(=O)(=O)N2CCOC2CNC(=O)C(=O)NCCCN2CCCC2=O)cc1OC (centres undefined) | . | . | . | . | -14 | .
CC1C=C[C@@H]2[C@H](C1)C(=O)N(Cc1ccccc1)[C@H]2c1ccccc1Br (some centres undefined) | i | 13 | . | . | . | .
OCCNCCCCSc1ccc(Cl)cc1 | 15 | 9 | 12% | ? | -12 | 10µM*
COc1cccc(C(=O)N2CCN(CCCc3ccccc3)CC2)c1OC | -6 | -2 | . | -2% | ? | 35µM*
O=C(O)C1=C[C@@H](c2csc3ccccc23)C[C@@H](OCc2ccc(CO)cc2)O1 | -6 | -1 | 53% | 47% | -25 | 10%
Nc1ccc2c(c1)C(=O)c1ccccc1C2=O | . | . | 132% | 91% | 27 | ?
COc1ccc(Cl)cc1C1CC(=O)Nc2cc3c(cc21)OCCO3 (centres undefined) | . | . | . | . | -92* | .
Nc1ccccc1CNc1nc(NCCO)nc2c1ncn2CCN1CCOCC1 | 29 | 11 | -4% | 6% | ? | -14%
C=CCn1cccc(C(=O)Nc2cc(OC)c(OC)c(OC)c2)c1=O | -3 | 2 | ? | ? | 25 | ?
O=C(NC1CCN(C(=O)Nc2ccc(F)cc2)CC1)c1ccc(F)cc1 | 17 | -10 | 17% | -3% | ? | 22%
CC(=O)NC12CC3CC(C1)CC(C(=O)NCC(=O)Nc1c(C)cc(C)cc1C)(C3)C2 | . | . | -33% | -29% | -2 | 10%
Cc1ccc(Cl)c(N/C=C/C(=O)c2ccccc2)c1 | 66* | 68* | 345% | 196% | 134 | -5%
CCn1cnc2c(Nc3cc(F)cc(F)c3)nc(C#N)nc21 | . | . | 0.29µM* | 0.83µM* | -37 | .
CCn1ccc2c(OCC(=O)Nc3ccccc3C(F)(F)F)cccc2c1=O | . | . | . | . | -27 | .
CCOC(=O)c1oc2cc(O)ccc2c(=O)c1-c1ccccc1OC | 6 | 7 | -2% | -7% | -20 | 9%
Cc1nn(C(=O)c2cccc(F)c2)c(C)c1S(=O)(=O)N1CCCCCC1 | . | . | . | . | -91* | .
O=C1NC(c2ccccc2)C(C(=O)c2cccs2)C(O)(C(F)(F)F)N1 (centres undefined) | 25 | 10 | -12% | -5% | -26 | 25%
COc1cc(OC)cc(C(=O)Nc2ccc3nc4c(c(Nc5ccc(OC)c(OC)c5)c3c2)CCCC4)c1 | . | . | . | . | -105* | .
Cc1ccc(NC(=O)Cc2noc3ccccc23)cc1 | 68* | 46* | 239% | 236% | 75 | -1%
Cc1cc(C)c2c(n1)sc1c(=O)n(-c3cc(Cl)ccc3C)nnc12 | . | . | . | . | -60* | .
CN(C)c1cccc2c1c(NC(=O)Nc1ccc(F)cc1F)nn2C | 16 | 10 | ? | 10% | -63* | ?
COc1c(C(=O)Nc2nnc(C3CC3)s2)csc1Cl | 54* | 36* | 112% | 104% | 152 | -5%
CC1=C(C(=O)NC2CCCC(C)C2C)C2(CCCCC2)OC1=O (centres undefined) | 3 | 11 | 24% | ? | 19 | 14%
CN1CCN(NC(=O)c2c(-c3ccccc3)sc3ccccc23)CC1 | . | . | . | . | 1 | -8%
SMILES | Shiga toxin inh | CHX counter | Pf growth 96h | Pf growth 48h | HCMV inh | HCV inh
Oc1cccc(/C=N/NC(=S)NCCN2CCOCC2)c1O | 16 | 1 | ? | ? | -34 | ?
COc1cc(C(=O)Nc2cc(C)c(OCC(=O)N3CCOCC3)c(C)c2)cc(OC)c1OC | 12 | 9 | 13µM* | ? | 12 | -21%
CCn1cc(C(=O)NCCCN2CCCC2)c(=O)c2cc(S(=O)(=O)N3CCc4ccccc4C3)ccc21 | -8 | -3 | 42% | ? | -4 | 14µM*
C=CCOc1c(Cl)cc(C2NC(=O)NC(C)=C2C(=O)OC)cc1Cl (centres undefined) | -6 | -4 | . | 9.3µM* | -20 | 11µM*
Cc1ccnc(NC(=O)CCCc2c[nH]c3ccccc23)c1 | 46* | 23* | 51% | 58% | -101* | -14%
COc1ccc(OC)c(S(=O)(=O)N2CCC(C(=O)N3CCCCCC3)CC2)c1 | 4 | -2 | 4% | 6% | ? | 3%
COc1ccc(N(CC(=O)Nc2ccc3c(c2)OCO3)S(=O)(=O)c2ccccc2)c(OC)c1 | -1 | -3 | 9% | ? | -68* | ?
CC(C)(C)c1cc(OS(C)(=O)=O)ccc1O | -6 | -1 | 35% | 24% | ? | -1%
CCOC(=O)Cc1c(C)nc(Cc2ccc(OC(C)C)cc2)[nH]c1=O | 14 | -3 | 24% | 13%[5.75 µM] | 1 | 21%
Cc1ccc(S(=O)(=O)N2CCC(C(=O)Nc3ccc(S(=O)(=O)N4CCCC4)cc3)CC2)cc1C | . | . | ? | 12µM* | -32 | ?
COc1cc([C@H]2NC(=O)C[C@@H]2C(=O)O)ccc1OC(C)C | . | . | . | . | -13 | .
COc1ccc(C(C)=O)cc1Cn1nc(C)c([N+](=O)[O-])c1C | 4 | 1 | ? | 19µM* | -23 | ?
CCc1ccc(C(=O)N2CCC(c3nc4ccccc4s3)CC2)cc1 | -2 | 1 | 3.3µM* | 13% | -1 | -22%
Cc1cc(C)c(Cn2c3ccccc3c3cnn(CC(=O)NCCc4ccccc4)c(=O)c32)c(C)c1 | . | . | . | . | 12 | .
COc1ccc(Cn2nnnc2C(c2ccccc2)N2CCN(C3CCCC3)CC2)cc1 (centres undefined) | 3 | -4 | 16% | ? | -1 | ?
COCCNC(=O)c1cccc(OC2CCN(Cc3ccc(C(C)C)cc3)CC2)c1 | . | -1 | -21% | -23% | -18 | ?
Oc1sc(C=Nc2ccccc2)c2ccccc12 | 80* | 68* | ? | -27% | 286 | ?
Cc1ccccc1CC(=O)OCC(=O)Nc1ccc(C)c(S(=O)(=O)N2CCCCC2)c1 | . | . | ? | 10µM* | 34 | ?
COc1ccc(-n2c(Cc3cccn3C)nnc2SCC(=O)Nc2cc(Cl)ccc2OC)cc1 | -1 | -2 | ? | 10µM* | 18 | -18%
